# Activity calls are given as the source filed them. Calls come from the whole dose curve; as a rule, active = well fitted curve in the direction sought with a large enough effect in the repeat runs; inconclusive = weak or mixed curves; inactive = flat fitted curve, though single readings scatter.
# Assay: qHTS assay to test for compound auto fluorescence at 590 nm (red) in HepG2 cells (AID 720674)
# Details: HepG2 autofluorescence, red 540/590 nm, 1 h; series mostly up to 91.3 µM
# Excerpt: U.S. Tox21 Program National Center for Advancing Translational Sciences [NCATS] NIH Chemical Genomics Center [NCGC] U.S. Environmental Protection Agency [EPA] National Institutes of Environmental Health Sciences [NIEHS] National Toxicology Program [NTP] U.S. Food and Drug Administration [FDA] Tox21 Assay Overview: Compound auto fluorescence often interferes with screening of the compound library against various biological targets and signaling pathways. Some of these compounds may have fluorophoric properties. Such properties may interfere with the assay outputs resulting in false positives and/or negatives. To decrease such complications and ensure the compound activities are relevant in terms of biological response, the Tox21 10K compound library was screened for auto fluorescence. From the fluorophores used as reporter signals in our screening assays, the auto fluorescence equivalencies of compounds against three fluorophores have been evaluated: Triamterene, Fluorescein and Rose Bengal sodium for blue, green and red fluorescence, respectively. The fluorescence intensities were measured using Excitation/Emission wavelengths at 405/460nm, 485/535nm and 540/590nm for blue, green and red labels, respectively. This assay includes the red fluorescence data.
# Tox21 Assay Protocol Summary: 2,000 HepG2 cells in 5 uL of culture medium (MEM containing 10% FBS) per well were dispensed into black wall/clear bottom 1536-well plates using a Multidrop Combi Dispenser (ThermoFisher Scientific, Waltham, MA). The assay plates were incubated overnight at 37 C to allow cell attachment to the well bottom, followed by the transfer of 23 nL compound or DMSO vehicle by a pintool work station (Kalypsys , San Diego, CA). After the assay plates were incubated for 1 hr at 37 C and 5% CO2, fluorescence intensities in the assay plates were measured by an Envision (PerkinElmer, Shelton, CT) plate reader using three labels for measuring blue, green and red fluorescence at […] 460, 535 and 590 nm respectively.
row,SMILES,outcome
1,O=C(c1cc(O)c(O)c(O)c1)c1ccc(O)c(O)c1O,inactive
2,Cc1ccc(N)c(S(=O)(=O)O)c1,inactive
3,Oc1ccc2ccccc2c1N=Nc1ccccc1,inactive
4,NS(=O)(=O)c1cc2c(cc1Cl)NC=NS2(=O)=O,inactive
5,CCc1ccc(O)cc1,inactive
6,Oc1c(Cl)cc(Cl)c(Cl)c1Cl,inactive
7,O=C1CCCCC1,inactive
8,c1ccc2ccccc2c1,inactive
9,CC(C)n1c(/C=C/[C@@H](O)C[C@@H](O)CC(=O)O)c(-c2ccc(F)cc2)c2ccccc21,inactive
10,CCCCNC(N)=O,inactive
11,C=C1CC[C@H](O)CC1=C/C=C1\CCC[C@]2(C)[C@@H]([C@H](C)/C=C/[C@H](C)C(C)C)CC[C@@H]12,inactive
12,Cc1cc(O)c2c(c1)C(=O)c1cc(O)cc(O)c1C2=O,inactive
13,C=C1C2CCC(C2)C1(C)C (stereo not given),inactive
14,CC1COc2ccccc2N1C(=O)C(Cl)Cl (stereo not given),inactive
15,COC(=O)c1ccc(C(=O)OC)cc1,inactive
16,O=C1O[C@H](CO)[C@@H](O)[C@H](O)[C@H]1O,inactive
17,O=S(=O)(O)c1cc(S(=O)(=O)O)c2c(N=Nc3ccccc3)c(O)ccc2c1,inactive
18,OC1CCCC1,inactive
19,Clc1cc(Cl)c(Cl)cc1Cl,inactive
20,CCCCCCC(C)(C)S,inactive

row,SMILES,outcome
1,CCCCOCCOCCOC(=O)CCCCC(=O)OCCOCCOCCCC,inactive
2,O=C(O)c1ccc([N+](=O)[O-])cc1,inactive
3,C[C@@H](O)[C@H]1C(=O)N2C(C(=O)O)=C(S[C@@H]3CN[C@H](C(=O)N(C)C)C3)[C@H](C)[C@H]12,inactive
4,CC1=C(CC(=O)O)c2cc(F)ccc2/C1=C\c1ccc(S(C)=O)cc1 (stereo not given),inactive
5,CN(C)c1cccc(O)c1,inactive
6,Oc1ccc(OCc2ccccc2)cc1,inactive
7,CS(=O)(=O)c1ccc([C@@H](O)[C@@H](CO)NC(=O)C(Cl)Cl)cc1,inactive
8,Nc1cc(-c2ccncc2)c[nH]c1=O,inactive
9,NCCc1ccc(O)c(O)c1,inactive
10,C[C@@H]1O[C@@H](OC[C@H]2O[C@@H](Oc3c(-c4ccc(O)c(O)c4)oc4cc(O)cc(O)c4c3=O)[C@H](O)[C@@H](O)[C@@H]2O)[C@H](O)[C@H](O)[C@H]1O,inactive
11,Oc1ccc2ccccc2c1,inactive
12,OC[C@@H](O)[C@@H](O)[C@H](O)[C@@H](O)CO,inactive
13,C=C(C)C(=O)OCCC[Si](OC)(OC)OC,inactive
14,O=C(c1ccc(O)cc1)c1ccc(O)cc1O,inactive
15,Cn1c([N+](=O)[O-])cnc1COC(N)=O,inactive
16,CCCCCC/C=C/CCCCCCCC(=O)O,inactive
17,C/C=C(C)/C=C/C=C(C)C,inactive
18,OCC1CCCO1 (stereo not given),inactive
19,CCC(C)C=O (stereo not given),inactive
20,NC(=O)NNc1ccccc1,inactive

# From PubChem BioAssay (Tox21)
